Holding throughout (set-up): scale not given: direction of the effect not stated beside the values
Assay [1] addresses Protein translocase subunit SecA (Escherichia coli (strain K12)) (UniProt P10408). The assay can be described thus: Assay to Identify E. coli SecA ATPase Inhibitors. Type of assay: functional. Conditions: 30 µM.
Assay [2] deals with T1, Ubiquitin-activating enzyme e1, putative (Leishmania donovani (strain BPK282A1)) (UniProt E9BSI1).
T1 sequence (whole entry): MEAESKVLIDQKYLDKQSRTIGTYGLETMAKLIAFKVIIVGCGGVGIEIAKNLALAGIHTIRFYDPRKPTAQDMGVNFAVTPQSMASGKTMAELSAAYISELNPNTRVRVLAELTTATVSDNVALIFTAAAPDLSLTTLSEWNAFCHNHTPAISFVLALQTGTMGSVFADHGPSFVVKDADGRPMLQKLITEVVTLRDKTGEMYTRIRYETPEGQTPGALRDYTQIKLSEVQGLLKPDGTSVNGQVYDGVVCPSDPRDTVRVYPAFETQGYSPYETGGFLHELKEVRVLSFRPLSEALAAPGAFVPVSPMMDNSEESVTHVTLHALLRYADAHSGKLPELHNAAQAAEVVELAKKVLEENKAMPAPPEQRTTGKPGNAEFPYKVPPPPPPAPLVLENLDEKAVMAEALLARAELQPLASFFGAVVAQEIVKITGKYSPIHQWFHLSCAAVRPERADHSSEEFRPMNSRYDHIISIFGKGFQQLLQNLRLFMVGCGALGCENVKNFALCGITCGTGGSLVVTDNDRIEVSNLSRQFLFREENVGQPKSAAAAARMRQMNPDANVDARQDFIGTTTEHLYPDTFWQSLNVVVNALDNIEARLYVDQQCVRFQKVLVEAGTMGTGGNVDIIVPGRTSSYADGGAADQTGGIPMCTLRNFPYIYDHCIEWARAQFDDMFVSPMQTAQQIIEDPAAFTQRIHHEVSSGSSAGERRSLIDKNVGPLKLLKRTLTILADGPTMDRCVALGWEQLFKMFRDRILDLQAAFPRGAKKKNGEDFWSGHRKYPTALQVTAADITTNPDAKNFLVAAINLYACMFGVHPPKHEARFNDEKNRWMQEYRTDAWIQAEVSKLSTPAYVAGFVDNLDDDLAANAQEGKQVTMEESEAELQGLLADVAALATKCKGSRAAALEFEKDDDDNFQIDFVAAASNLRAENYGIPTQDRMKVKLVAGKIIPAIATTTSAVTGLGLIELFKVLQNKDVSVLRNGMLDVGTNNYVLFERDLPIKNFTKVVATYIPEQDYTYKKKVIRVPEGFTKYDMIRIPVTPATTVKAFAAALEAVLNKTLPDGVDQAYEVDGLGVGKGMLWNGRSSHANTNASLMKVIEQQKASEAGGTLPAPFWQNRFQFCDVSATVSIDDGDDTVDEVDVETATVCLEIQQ
The experiment in a line: Leishmania donovani Ubiquitin Activating Enzyme (LdE1). The class given is functional. The following applies: 30 µM.

Assay [3] deals with AMP-activated protein kinase, AMPK (Homo sapiens) (UniProt P54646+O43741+P54619+Q9UGJ0+Q9Y478+Q13131+Q9UGI9). The experiment in a line: AMP-dependent Kinase enzyme assay. An in vitro enzyme assay that detects ADP turnover that is directly proportional to AMPK activity. This uses naive AMPK that is activated during the assay with MK-8722. Type of assay: functional. Conditions: 30 µM.

In assay [4] the target is Sialic acid-binding Ig-like lectin 9 (Homo sapiens) (UniProt Q9Y336). The assay can be described thus: Hs-Siglec9 ALPHAscreen SOP 20170721. The following applies: 10 µM.
Chain of Sialic acid-binding Ig-like lectin 9 (Homo sapiens) (Q9Y336 whole entry): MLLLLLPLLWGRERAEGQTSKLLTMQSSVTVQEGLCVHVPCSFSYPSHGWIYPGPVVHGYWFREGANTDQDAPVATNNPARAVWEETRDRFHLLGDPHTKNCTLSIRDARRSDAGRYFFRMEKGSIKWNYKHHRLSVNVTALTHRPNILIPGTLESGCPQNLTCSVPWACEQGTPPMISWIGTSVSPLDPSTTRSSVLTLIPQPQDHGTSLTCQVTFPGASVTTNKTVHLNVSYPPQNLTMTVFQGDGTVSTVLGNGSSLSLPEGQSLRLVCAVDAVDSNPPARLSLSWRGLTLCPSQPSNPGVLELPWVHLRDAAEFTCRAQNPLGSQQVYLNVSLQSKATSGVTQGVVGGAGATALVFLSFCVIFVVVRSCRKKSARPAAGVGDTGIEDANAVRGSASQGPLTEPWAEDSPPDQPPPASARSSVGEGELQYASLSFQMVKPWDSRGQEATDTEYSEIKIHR
A further assay relates to Trypanosoma cruzi. The experiment in a line: Trypanosoma cruzi phosphomannomutase and mannose-1-phosphate guanylyltransferase assay. The class given is functional. Conditions: 10 µM.
Assay [5] has as its target T2, Arginase-2, mitochondrial (Homo sapiens) (UniProt P78540).
T2 sequence (whole entry): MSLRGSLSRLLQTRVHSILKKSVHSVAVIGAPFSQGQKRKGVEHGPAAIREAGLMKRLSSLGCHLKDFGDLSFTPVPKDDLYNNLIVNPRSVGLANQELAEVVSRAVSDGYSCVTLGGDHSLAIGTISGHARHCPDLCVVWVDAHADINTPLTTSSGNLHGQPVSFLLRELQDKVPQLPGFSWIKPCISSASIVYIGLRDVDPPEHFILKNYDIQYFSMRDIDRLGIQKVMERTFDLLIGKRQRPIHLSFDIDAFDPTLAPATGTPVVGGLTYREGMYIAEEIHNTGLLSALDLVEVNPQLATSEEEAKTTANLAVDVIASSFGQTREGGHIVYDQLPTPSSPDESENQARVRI
The experiment in a line: in vitro enzyme assay to detect the production of urea directly proportional to the activity of Arginase II. Further: in the data most compounds retested in dose-response had high values. Type of assay: functional. The following applies: 33.3 µM.

Assay [6] addresses T3, Proteasome subunit beta (Trypanosoma cruzi) (UniProt O96673).
T3 sequence (whole entry): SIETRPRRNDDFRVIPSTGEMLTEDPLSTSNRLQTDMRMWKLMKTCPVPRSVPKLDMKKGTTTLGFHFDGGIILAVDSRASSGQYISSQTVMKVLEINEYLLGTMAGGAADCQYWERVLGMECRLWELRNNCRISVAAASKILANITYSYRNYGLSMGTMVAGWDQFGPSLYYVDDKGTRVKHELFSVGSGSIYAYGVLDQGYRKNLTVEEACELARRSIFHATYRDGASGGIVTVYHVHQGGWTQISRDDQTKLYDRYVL
The assay can be described thus: Trypanosoma cruzi proteasome chymotrypsin-like activity (TcProtChymo) assay. Further: in the data most compounds retested in dose-response had high values. The class given is functional. Conditions: 9.37 µM.

Another assay is filed under the species Homo sapiens. The experiment in a line: To identify inhibition of the IFN signalling (Jak-Stat) pathway via expression of an eGFP reporter gene under the control of an IFN-stimulated response element (ISRE) containing MxA promoter. Type of assay: functional. The following applies: 30 µM. Background: Reporter assays use an easily measured gene product as a stand-in for the process of interest.

Assay [7] has as its target T4, Tyrosyl-tRNA synthetase, putative (Trypanosoma cruzi (strain CL Brener)) (UniProt Q4DSP6).
T4 sequence (whole entry): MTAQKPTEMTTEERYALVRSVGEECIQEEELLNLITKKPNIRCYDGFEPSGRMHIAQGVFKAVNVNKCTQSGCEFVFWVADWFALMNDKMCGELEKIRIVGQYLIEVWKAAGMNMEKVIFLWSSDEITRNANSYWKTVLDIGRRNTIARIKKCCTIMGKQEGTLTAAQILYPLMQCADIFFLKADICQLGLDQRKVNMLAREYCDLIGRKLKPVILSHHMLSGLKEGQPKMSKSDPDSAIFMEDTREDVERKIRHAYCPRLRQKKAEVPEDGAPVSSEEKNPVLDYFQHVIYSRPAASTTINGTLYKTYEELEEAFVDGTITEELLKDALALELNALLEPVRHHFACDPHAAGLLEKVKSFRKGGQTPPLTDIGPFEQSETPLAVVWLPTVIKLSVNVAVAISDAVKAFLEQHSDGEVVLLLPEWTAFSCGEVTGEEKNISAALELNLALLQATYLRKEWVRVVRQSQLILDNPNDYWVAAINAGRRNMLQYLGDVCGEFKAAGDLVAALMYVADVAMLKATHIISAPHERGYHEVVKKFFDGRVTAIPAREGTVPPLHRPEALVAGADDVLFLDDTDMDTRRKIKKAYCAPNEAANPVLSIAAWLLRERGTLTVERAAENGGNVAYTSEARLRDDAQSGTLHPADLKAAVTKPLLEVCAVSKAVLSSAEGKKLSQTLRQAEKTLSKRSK
The assay can be described thus: Trypanosoma cruzi tyrosyl tRNA synthetase (TcYRS) _High Tyrosine SOP. Further: in the data most compounds retested in dose-response had high values. Conditions: 30 µM. Type of assay: functional.

Assay [8] concerns the target T4, Tyrosyl-tRNA synthetase, putative (Trypanosoma cruzi (strain CL Brener)). The experiment in a line: Trypanosoma cruzi tyrosyl tRNA synthetase (TcYRS) SOP. Type of assay: functional. Conditions: 30 µM.
The target of assay [9] is Chromo domain-containing protein 1 (Saccharomyces cerevisiae (strain ATCC 204508 / S288c) (Baker's yeast)) (UniProt P32657). The assay can be described thus: ScCHD-1 Enzyme Inhibition Assay. Further: in the data most compounds retested in dose-response had high values. Conditions: 30 µM. The class given is functional.
Chain of Chromo domain-containing protein 1 (Saccharomyces cerevisiae (strain ATCC 204508 / S288c) (Baker's yeast)) (P32657 whole entry, the tested form may be a part): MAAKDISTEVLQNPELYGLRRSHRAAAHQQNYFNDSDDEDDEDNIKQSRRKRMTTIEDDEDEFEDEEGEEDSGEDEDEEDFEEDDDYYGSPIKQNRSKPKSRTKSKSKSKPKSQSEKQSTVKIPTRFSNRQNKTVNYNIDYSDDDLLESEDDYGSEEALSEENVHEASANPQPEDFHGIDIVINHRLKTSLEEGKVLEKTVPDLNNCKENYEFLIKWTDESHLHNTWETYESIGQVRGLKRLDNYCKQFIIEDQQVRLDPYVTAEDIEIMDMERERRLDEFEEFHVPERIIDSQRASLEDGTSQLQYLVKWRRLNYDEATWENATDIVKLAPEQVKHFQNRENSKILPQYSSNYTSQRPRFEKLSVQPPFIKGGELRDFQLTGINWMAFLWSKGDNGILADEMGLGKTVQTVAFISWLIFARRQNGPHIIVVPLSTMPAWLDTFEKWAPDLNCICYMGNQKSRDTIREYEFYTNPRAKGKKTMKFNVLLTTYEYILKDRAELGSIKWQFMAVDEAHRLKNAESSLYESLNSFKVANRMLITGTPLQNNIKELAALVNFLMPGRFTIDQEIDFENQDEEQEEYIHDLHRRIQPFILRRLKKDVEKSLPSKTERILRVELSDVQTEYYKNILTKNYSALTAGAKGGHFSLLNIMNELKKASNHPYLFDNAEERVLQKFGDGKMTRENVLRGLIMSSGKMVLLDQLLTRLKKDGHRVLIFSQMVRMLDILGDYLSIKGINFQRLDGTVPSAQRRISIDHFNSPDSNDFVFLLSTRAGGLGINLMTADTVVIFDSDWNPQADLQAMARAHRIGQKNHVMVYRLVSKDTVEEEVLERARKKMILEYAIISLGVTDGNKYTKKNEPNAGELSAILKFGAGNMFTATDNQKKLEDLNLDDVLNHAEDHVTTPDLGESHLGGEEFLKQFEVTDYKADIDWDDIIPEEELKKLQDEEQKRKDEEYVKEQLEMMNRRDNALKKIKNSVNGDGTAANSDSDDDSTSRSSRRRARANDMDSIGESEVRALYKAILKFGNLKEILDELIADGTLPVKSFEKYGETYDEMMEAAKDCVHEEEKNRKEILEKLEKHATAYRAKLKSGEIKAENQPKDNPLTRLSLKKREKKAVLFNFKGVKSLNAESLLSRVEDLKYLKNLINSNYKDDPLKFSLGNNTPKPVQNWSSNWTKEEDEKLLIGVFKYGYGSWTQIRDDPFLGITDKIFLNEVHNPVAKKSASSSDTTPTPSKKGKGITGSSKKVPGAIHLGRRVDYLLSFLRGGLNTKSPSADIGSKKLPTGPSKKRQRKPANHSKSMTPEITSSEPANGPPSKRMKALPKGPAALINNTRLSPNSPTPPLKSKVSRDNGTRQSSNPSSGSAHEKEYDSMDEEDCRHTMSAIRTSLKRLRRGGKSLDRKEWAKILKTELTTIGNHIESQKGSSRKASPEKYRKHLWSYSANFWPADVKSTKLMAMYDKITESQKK

Experimental findings from ChEMBL document CHEMBL3988442, “University of Dundee, Small-Polar-MMV Screening Library” (2021) are described below.

For some of these results: Entries with a potency or affinity are not part of this list.

Chain of Protein translocase subunit SecA (Escherichia coli (strain K12)) (P10408 whole entry): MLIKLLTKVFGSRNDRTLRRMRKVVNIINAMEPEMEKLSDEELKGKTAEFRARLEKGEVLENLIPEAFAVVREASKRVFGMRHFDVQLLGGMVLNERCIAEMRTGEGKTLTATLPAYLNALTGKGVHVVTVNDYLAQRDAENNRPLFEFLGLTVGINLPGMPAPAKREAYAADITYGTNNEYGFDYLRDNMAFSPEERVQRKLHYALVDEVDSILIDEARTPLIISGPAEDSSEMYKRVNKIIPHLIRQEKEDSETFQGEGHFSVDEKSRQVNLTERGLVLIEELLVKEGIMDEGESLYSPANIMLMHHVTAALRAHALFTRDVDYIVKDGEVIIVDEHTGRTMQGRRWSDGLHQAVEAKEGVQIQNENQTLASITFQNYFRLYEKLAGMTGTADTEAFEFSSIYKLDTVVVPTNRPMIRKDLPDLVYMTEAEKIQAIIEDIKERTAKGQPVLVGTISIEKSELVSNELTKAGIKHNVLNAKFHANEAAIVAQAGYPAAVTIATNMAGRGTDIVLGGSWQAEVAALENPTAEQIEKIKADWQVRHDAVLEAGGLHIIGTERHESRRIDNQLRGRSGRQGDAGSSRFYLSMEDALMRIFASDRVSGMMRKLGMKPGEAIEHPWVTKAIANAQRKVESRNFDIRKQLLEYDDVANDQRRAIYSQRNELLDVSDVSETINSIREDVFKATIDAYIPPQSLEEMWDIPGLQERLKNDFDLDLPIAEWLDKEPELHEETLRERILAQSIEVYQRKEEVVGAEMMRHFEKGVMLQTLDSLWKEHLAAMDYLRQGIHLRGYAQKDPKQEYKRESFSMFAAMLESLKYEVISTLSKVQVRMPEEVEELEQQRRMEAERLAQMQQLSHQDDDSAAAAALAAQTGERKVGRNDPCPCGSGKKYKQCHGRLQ

With `O=C(COc1coc(CN2CCCC2)cc1=O)NCc1ccccc1Cl`, the Percent Effect in assay [1] was -2.51%; in assay [2], 1.33%; in [3], 5.09%; in assay [4], 5.58%; with Trypanosoma cruzi, 0.393%; in assay [5] it was -1.94%. The Percent Effect in assay [6] was 7.02%; in the assay listed under Homo sapiens it was -13.6%; in assay [7], 6.35%; in [8], 10.3%; in assay [9], 0.789%.

As to `NS(=O)(=O)CCNC(=O)c1nnn(-c2ccccc2)c1C1CC1`, the Percent Effect was 0.0352% in [1]; 2.7% in assay [2]; 0.144% in [3]; -1.59% in assay [4]; -8.4% with Trypanosoma cruzi; 2.92% in [5]. Also, the Percent Effect in [6] is 12.1%; in the assay listed under Homo sapiens it was 1.92%; in assay [7] it was 4.95%; in [8], 6.1%; in assay [9], -4.86%.

For `COCc1nc(C(=O)N2CCCC2c2noc(C(C)C)n2)cs1` (stereo unspecified), the Percent Effect was -3.95% in assay [1]; 1.27% in assay [2]; 8.09% in assay [3]; -0.11% in [4]; -1.74% in the assay with Trypanosoma cruzi; 3.66% in [5]. Further, the Percent Effect in [6] is -0.343%; in the assay filed under Homo sapiens it was 3.65%; in assay [7], 3.12%; in assay [8] it was 5.06%; in assay [9], 11.7%.

On to `COc1cc(C)sc1C(=O)N1CCC(Nc2cccnc2)CC1`, for which the Percent Effect in [1] is -6.41%; in [2] it was -121%; in [3] it was 0.841%; in [4], 37.6%; in the assay with Trypanosoma cruzi, 3.17%; in [5], 3.19%. The Percent Effect in assay [6] came to 3%; in the assay listed under Homo sapiens it was 5.06%; in [7], 8.33%; in assay [8], 11.1%; in [9] it was 0.713%.

In the case of `Cc1cc(CN2CC[C@H]3C(=O)N(c4ccccc4)CCO[C@H]3C2)no1`, the Percent Effect in assay [1] is -3.31%; in assay [2] it was 21.3%; in assay [3], 1.48%; in assay [4] it was -6.56%; in the assay with Trypanosoma cruzi it was -4.92%; in [5] it was -2.1%. For the same compound, the Percent Effect in [6] was 8.37%; in the assay listed under Homo sapiens it was 19.1%; in [7] it was 2.13%; in [8] it was 11.5%; in [9], -1.25%.

For `CN1CCN(C(CNC(=O)CCn2cccn2)c2cccs2)CC1` (stereo unspecified), the Percent Effect was 1.81% in assay [1]; -2.67% in [2]; -4.22% in assay [3]; 0.224% in assay [4]; -3.6% with Trypanosoma cruzi; 4.17% in assay [5]. Moreover, the Percent Effect in assay [6] came to 6.63%; in the assay filed under Homo sapiens it was 5.37%; in [7] it was 2.73%; in assay [8], 3.7%; in assay [9] it was 2.11%.

Turning to `Cc1cccc(-c2nc(C)nn2CC(=O)N(C)C2CC2)c1`, the Percent Effect in [1] was -4.92%; in [2] it was 15.6%; in [3], 4.09%; in assay [4] it was 7.36%; in the assay on Trypanosoma cruzi, 3.18%; in assay [5], -3.2%. For the same compound, the Percent Effect is 3.55% in assay [6]; 5.06% in the assay listed under Homo sapiens; 6.8% in assay [7]; 21.9% in assay [8]; -3.56% in [9].

`COCC1c2c(cnn2CC2CC2)CCN1Cc1cccs1` (stereo unspecified): the Percent Effect in assay [1] was -0.701%; in assay [2], -5.33%; in assay [3] it was 6.98%; in assay [4] it was 7.58%; with Trypanosoma cruzi, -2.51%; in assay [5], -9.5%. Also, the Percent Effect was 10.1% in assay [6]; -16.5% in the assay filed under Homo sapiens; 3.12% in assay [7]; -2.5% in assay [8]; -3.74% in assay [9].

With `CN1CCC(Oc2ccc(NC(=O)c3ccccc3Br)cc2)CC1`, the Percent Effect in [1] was -0.903%; in assay [2] it was -2.6%; in assay [3], 0.999%; in assay [4], 7.1%; in the assay on Trypanosoma cruzi, 6%; in assay [5], -4.14%. The Percent Effect in [6] is 10.8%; in the assay filed under Homo sapiens, 7.69%; in assay [7] it was 1.07%; in [8], 3.7%; in assay [9], -4.57%.

In the case of `O=C(c1ccc(Cl)c(Cl)c1)N1CCCC(n2cncn2)C1` (stereo unspecified), the Percent Effect in assay [1] is -0.919%; in assay [2], 2.7%; in [3], -3.55%; in assay [4] it was 0.213%; in the assay on Trypanosoma cruzi it was -2.14%; in assay [5], 6.47%. The Percent Effect was -7% in assay [6]; 6.82% in the assay filed under Homo sapiens; 3.96% in [7]; 3.66% in [8]; 7.67% in [9].

In the case of `c1cnn(CC2CN(c3ncnc4sccc34)CCO2)c1` (stereo unspecified), the Percent Effect in assay [1] is -4.4%; in assay [2] it was 2.7%; in [3], 2.36%; in [4], -2.57%; with Trypanosoma cruzi, 1.37%; in assay [5], 2.08%. Also, the Percent Effect is 17.8% in [6]; 52.9% in the assay filed under Homo sapiens; 12.9% in assay [7]; 15.8% in assay [8]; -4.89% in assay [9].
